# Reference: PubChem BioAssay AID485297 (National Center for Advancing Translational Sciences (NCATS), 2010)
# In all, about 320,000 compounds went through this assay and about 9,100 (2.8%) were called active. Where a call stands in place of a potency, no number is given. Roughly 3% stayed inconclusive and do not appear here. Calls come from the whole dose curve; as a rule, active = well fitted activation curve with a large enough effect; inconclusive = small, poorly fitted or top-dose-only effect; inactive = no such curve, though single readings can be large or run the other way. Many of the other results were omitted from the sample, so actives are more common in it than they were.
# Assay: qHTS Assay for Rab9 Promoter Activators; note: nearly all actives have a fitted effect of over 60% in size
# Settings: Huh7 Rab9 promoter-luciferase reporter, luminescence, 24 h; series mostly up to 9.22 µM
# Summary of the method: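 Rab9 promoter-driven luciferase in stably transfected Huh7 cells; 1500 cells/well rested 2 h, exposed to compound in DMSO for 24 h at 37 °C, 5% CO2. Luminescence read 10 min after adding luciferase reagent at ambient temperature.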
# Potency is the fitted concentration of half-maximal effect.
row,SMILES,Potency
1,Cc1c(NC(=O)CSc2nnc(-c3cccnc3)n2N)c(=O)n(-c2ccccc2)n1C,inactive
2,CCN(CC)c1ccc2oc(=O)c(C)nc2c1,inactive
3,CN1CCN(S(=O)(=O)c2cccc(C(=O)Nc3sccc3C#N)c2)CC1,inactive
4,Cc1cc(O)c(NC(=O)c2ccc(C)c([N+](=O)[O-])c2)cc1C,2820 nM (active)
5,Oc1ccccc1-c1cc(-c2ccc(Cl)cc2)n[nH]1,2510 nM (active)
6,O=S(=O)(c1ccc(Cl)cc1)c1nc(-c2ccccc2F)oc1NCCN1CCOCC1,inactive
7,CC(C)(CNC(=O)Cc1ccc(Cl)cc1Cl)N1CCOCC1,inactive
8,Cc1ccc(S(=O)(=O)N2CCN(C(=O)N3CCOCC3)CC2)c(C)c1,inactive
9,CC(C)n1ncc2c(C(=O)Nc3ccc(CC#N)cc3)cc(C3CC3)nc21,inactive
10,CC1(C)CC(=O)C=C(c2cccc3c2Oc2ccccc2S3)C1,inactive
11,O=C(/C(=C/c1cccc(Cl)c1)c1nc2ccccc2[nH]1)c1ccccc1,inactive
12,CC(NS(=O)(=O)c1ccc(Cl)cc1)C(=O)Nc1ccc2c(c1)OCCO2 (configuration not stated),inactive
13,CCCc1cc(-c2nc(-c3ccc(C)cc3)cs2)ccn1,inactive
14,CCC1(C)NC(=O)N(CC(=O)N2CCN(c3cccc(Cl)c3)CC2)C1=O (configuration not stated),inactive
15,Cc1csc(=O)n1CCC(=O)OCC(=O)NNC(=O)c1ccc(Br)cc1,inactive
16,COc1ccc(-n2ncc3c(N4CCCc5ccccc54)ncnc32)cc1,794 nM (active)
17,CCN1C(=S)N[C@@H](c2cccc(C(F)(F)F)c2)C(C(=O)OC)=C1C,inactive
18,O=C(NCc1ccncc1)c1cccc(NS(=O)(=O)c2ccc(F)c(F)c2)c1,inactive
19,COc1ccc(CCNC(=O)COC(=O)Cc2cccc(F)c2)cc1,inactive
20,COc1cc(/C=N/NC(=O)c2ccc(N3CCCC3=O)cc2)ccc1O,3980 nM (active)
21,O=C(O)CCCCc1nc2ccccc2s1,inactive
22,Cc1nn2c(=O)cc(COC(=O)c3ccc(NC(=O)C(C)(C)C)cc3)nc2s1,inactive
23,COC(=O)[C@]1(C)CCC[C@@]2(C)C3CC[C@]4(OC(C)=O)C[C@@]3(CCC21)CC4=NO (some centres not stated),inactive

row,SMILES,Potency
1,CC(NC(=O)Nc1ccc2c(c1)OCO2)c1ccncc1 (configuration not stated),inactive
2,O=C(Nc1ccon1)c1cccc(Cl)c1,inactive
3,CCOC(=O)c1ccc(NC(=O)Cc2cccs2)cc1,4470 nM (active)
4,CC(NC(=O)CN(C)S(=O)(=O)c1ccc(F)cc1)C1CC2CCC1C2 (configuration not stated),inactive
5,CC(=O)c1sc(N/N=C/c2ccc(C(C)C)cc2)nc1C,794 nM (active)
6,COc1ccc(C)cc1NC(=O)c1ccc(-c2ccc(C(C)=O)cc2)o1,inactive
7,CCOc1cc(/C=C/C(=O)OCC(=O)NCCN2C(=O)CSC2=O)ccc1OCC(C)C,inactive
8,CC(=O)c1sc(NC(=O)c2ccc(C)cc2)nc1C,1780 nM (active)
9,O=S(=O)(NCCc1ccccn1)c1cc(Cl)cc(Cl)c1O,inactive
10,O=C(CNS(=O)(=O)c1ccc2ccccc2c1)Nc1ccc(F)c(F)c1F,inactive
11,Cc1cccc(C)c1OC(=O)CSc1nnc(-c2ccccc2)o1,inactive
12,O=C(Nc1nnc(-c2ccccc2)o1)c1cc(-c2cccs2)nc2ccccc12,inactive
13,CC(C)CNC(=O)c1cc(-c2ccc(Br)cc2)on1,3550 nM (active)
14,CCOC(=O)c1cn[nH]c1NC(=S)Nc1ccccc1,1120 nM (active)
15,COc1ccc(C(=O)OCC(=O)N2CC(=O)Nc3ccccc32)cc1Br,inactive
16,Cc1ccc(C(=O)NNC(=O)c2cccs2)cc1,2820 nM (active)
17,CC1(C)O[C@@H]2[C@H](O1)[C@@H](COS(=O)(=O)O)O[C@H]2n1ccc(=O)[nH]c1=O,inactive
18,CC1CC(C)CN(C(=O)COC(=O)c2ccc3ncsc3c2)C1 (configuration not stated),inactive
19,Cc1n[nH]c(=O)c2c(NC(=O)CSc3cc(Cl)ccc3Cl)oc(C)c12,inactive
20,CCOc1ccccc1NC(=O)Cc1cccs1,inactive
21,Cc1c(NC(=O)Nc2ccccc2)cccc1[N+](=O)[O-],inactive
22,CCOC(=O)N1CCC(NC(=O)CCc2ccccc2)CC1,inactive
23,COc1ccccc1C(=O)NCCC(=O)N(C)Cc1cccnc1,inactive

row,SMILES,Potency
1,N#Cc1cccc(NC(=O)C2CCCN(C(=O)c3ccc(Cl)cc3)C2)c1 (configuration not stated),inactive
2,Cc1cc(C(=O)CSc2nc(N)cc(=O)[nH]2)c(C)n1Cc1ccco1,inactive
3,Cc1ccc(-n2nc(C)c(C(=O)O)c2-n2cccc2)cc1,inactive
4,CC(C)Sc1ncnc2c1cnn2-c1ccccc1,1000 nM (active)
5,Cc1ccccc1Nc1nc(N)nc(CN2CCN(c3ccccn3)CC2)n1,inactive
6,CC(=O)c1ccc(NC(=O)c2ccc3c(Cl)c4c(nc3c2)CCCC4)cc1,inactive
7,COc1cc(OC)cc(C(=O)Nc2nnc(SCC(=O)NCC3CCCO3)s2)c1 (configuration not stated),inactive
8,O=C(CN(CC1CCCO1)C(=O)CNS(=O)(=O)c1ccc(F)cc1)NCc1ccco1 (configuration not stated),inactive
9,CCOC(=O)c1ccc(NC2Nc3cc(C)nn3S2)cc1 (configuration not stated),inactive
10,CCOc1ccc(S(=O)(=O)N2CCC(C(=O)NCC(=O)Nc3cccc(Cl)c3C)CC2)cc1,inactive
11,COc1ccc(S(=O)(=O)N2CCOCC2)cc1NC(=O)CSc1cc(C)ccc1C,inactive
12,O=C1CC[C@H](O)CCN1[C@H](CSc1ccc(Br)cc1)Cc1ccccc1,inactive
13,Cc1cc(F)ccc1S(=O)(=O)Nc1ccc(C(=O)N(C)Cc2ccco2)cc1,inactive
14,CCN(C(=O)CSc1ncnc2sccc12)c1c(N)n(Cc2ccccc2)c(=O)[nH]c1=O,inactive
15,CCCCOc1ccc(-c2nnc(-c3ccco3)o2)cc1,1410 nM (active)
16,CC1CCc2sc(C(=O)NCC(c3ccco3)N3CCCCC3)cc2C1 (configuration not stated),inactive
17,CC(OC(=O)CN1C(=O)c2ccccc2C1=O)C(=O)c1ccccc1 (configuration not stated),inactive
18,COc1ccc(CNC(=O)COC(=O)c2ccc(C)c(S(=O)(=O)N3CCOCC3)c2)cc1OC,inactive
19,COc1cccc(C(=O)Nc2cccnc2)c1OC,inactive
20,Cc1ccc(NC(=O)Cc2nc(COC(=O)C(C)NS(=O)(=O)c3ccc(C)cc3)cs2)cc1 (configuration not stated),inactive
21,CN(C(=O)COc1ncnc2c1cnn2-c1ccccc1)C1CCCCC1,inactive
